ATXN viability = viability counter-screen for ATXN expression inhibitors; S2 cells (HEK-293 line with an ATXN2-luciferase reporter) viability, CellTiter-Fluor protease fluorescence, 24 h; Potency, µM (top dose mostly 56.7 µM), actives largely listed as cytotoxic; 400,000 compounds, 0.49% hits; also: nearly all actives have a fitted effect of over 40% in size
ATXN2 expr inh = ATXN2 expression inhibition; HEK-293 ATXN2-luciferase reporter, luminescence, 24 h; Potency, µM (highest dose often 57 µM), inactives show at the highest dose activity change, negative = inhibition, usual class: inhibitors; 360,000 compounds, 0.72% hits; AID 1745845; also: % is scaled to controls: 0 for no effect and ±100 for the full control effect; nearly all actives have a fitted effect of over 55% in size
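qHTS (up to 57 uM final) was run with 24 h compound exposure of reporter cells at 37 °C. Each well was multiplexed: SteadyGlo luminescence measured ATXN2-luciferase expression after a fluorogenic Gly-Phe-AFC viability readout (25 uM final).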
TDP1 cell CPT = growth inhibition of DT40 Tdp1-/-;hTDP1 cells with camptothecin (screen for TDP1 inhibitors); chicken DT40 Tdp1-/-;hTDP1 cells + 20 nM CPT, ATP luminescence, 48 h; 420,000 compounds, 12% hits; Potency, µM (titrated, usually from 46.2 µM), for inactives: at the top dose activity change, negative = growth inhibition, hits mostly inhibitors; also: % is scaled to controls: 0 for no effect and ±100 for the full control effect; nearly all actives have a fitted effect of over 55% in size
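Chicken DT40 Tdp1-/- cells complemented with human TDP1, 400 cells/well, exposed to compounds plus 20 nM camptothecin for at least 48 h at 37 C; viability read as ATP content by CellTiter-Glo luminescence.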
HepG2 tox = HepG2 cytotoxicity, counter-screen for TGF-b inhibitors. AID 588856. Potency, µM (highest dose often 46.1 µM), inactives show top-dose activity change, negative = cytotoxicity, actives largely listed as cytotoxic. HepG2 CAGA-GFP viability, ATP luminescence, 18 h. 410,000 compounds, 0.76% hits
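HepG2 CAGA-GFP cells (1000/well, DMEM with 1% FBS) received compound, then TGF-beta at 500 pg/mL final, and were incubated 18 hours at 37 degrees C. Viability was read by CellTiter-Glo luminescence. Media-only wells were set as complete cell-killing and DMSO as no toxicity.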
TGFb inhibitor = inhibitors of TGF-b signaling | AID 588855 | Potency, µM (doses to about 46.1 µM), without a hit: at the top dose activity, negative = inhibition, actives largely listed as inhibitors | HepG2 CAGA-GFP TGF-b/SMAD3 reporter, GFP fluorescence, 18 h; TGF-beta stimulated, 500 pg/mL final | 410,000 compounds, 1.2% hits; also: % is scaled to controls: 0 for no effect and ±100 for the full control effect; nearly all actives have a fitted effect of over 65% in size
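First, reporter cells (HEPG2 CAGA-GFP) rested 2 h at 37 degrees C. Next, compounds were pinned in and TGF-beta added to 500 pg/mL final. After 18 h, GFP was imaged per cell and summed per well.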
TDP1 cell noCPT = qHTS for Inhibitors of human tyrosyl-DNA phosphodiesterase 1 (TDP1): qHTS in cells in absence of CPT; DT40 Tdp1-/- hTDP1 cells, no CPT, ATP luminescence, 48 h; Potency, µM (titrated, usually from 46.2 µM), without a hit: at the highest dose activity change, negative = growth inhibition, hits mostly inhibitors; 420,000 compounds, 15% hits; AID 686978, 2013; also: % is scaled to controls: 0 for no effect and ±100 for the full control effect; nearly all actives have a fitted effect of over 55% in size
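Growth kinetics read by CellTiter-Glo luminescence after ≥48 hr at 37 °C. Cells: DT40 Tdp1-/- stably carrying human TDP1, 400 per well, compound exposure in the absence of CPT (DMSO vehicle).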
* marks the source's active call; other numbers are inactive results; i = inactive; ? = inconclusive; . = not tested or not shown; [ ] = another dose, or the depositor's remark. Shown are actives, neighbours in structure and some others; about 17% of the full set was active somewhere. Calls follow the shape of the dose curve; as a rule, active = well fitted curve in the direction sought with a large enough effect; inconclusive = small, poorly fitted or top-dose-only effect, or another doubt; inactive = no such curve, though single readings can be large; an effect the other way counts as inactive or inconclusive. Potency is read from the fitted curve at half-maximal effect.

SMILES	ATXN viability	ATXN2 expr inh	TDP1 cell CPT	HepG2 tox	TGFb inhibitor	TDP1 cell noCPT
CN(C(=O)c1cnn(-c2nccc(-c3ccccc3C(F)(F)F)n2)c1C1CC1)C1CCOC1 (stereo not drawn)	i	.	?	.	.	-17%
COc1cccc(N2CC(NS(=O)(=O)c3cccnc3)CC2=O)c1 (stereo not drawn)	i	1%	-15%	-1%	0%	-29%
COC(=O)CCC(=O)c1oc2ccccc2c1N	i	25%	-20%	-2%	0%	-8%
CCC(=O)/C=C1/Sc2ccc(OC)cc2N1CC	i	-30%	10µM*	-19%	-1%	?
CCOc1ccc(/C=C/c2nc(C#N)c(N3CCN(c4ccc(OC)cc4)CC3)o2)cc1	.	.	1%	4%	-13%	-24%
CCOc1ccccc1N1CCN(Cc2cccc(OC)c2O)CC1	i	-5%	?	7%	-24%	?
CC(C)(C)c1ccc(C(=O)NCC(=O)N/N=C/c2cccnc2)cc1	i	4%	-18%	-2%	0%	-27%
CCCC(=O)Nc1cccc(-c2nc3ccccc3c(=O)o2)c1	?	-19%	39%	7%	13%	3%
Cc1ccc(S(=O)(=O)N2CCc3cc4c(cc3C2C)OCCCO4)cc1 (stereo not drawn)	i	0%	18µM*	-3%	-2%	?
COc1cc2c(=O)c(S(=O)(=O)c3ccc(C)cc3)cn(Cc3cccc(C)c3)c2cc1OC	i	-31%	16µM*	-14%	?	16µM*
Cc1ccnc2nc(C(=O)OC(C)C(=O)NCc3ccccc3)nn12 (stereo not drawn)	i	5%	8%	17%	1%	1%
O=C1Nc2ccc(I)cc2/C1=C/c1cc(Br)c(O)c(Br)c1	.	.	13µM*	.	.	?
CCc1ccccc1NC(=S)NNC(=O)c1ccccc1Cl	i	.	6.5µM*	-8%	2%	5.8µM*
COc1ccc(OC)c(S(=O)(=O)Nc2cc3c(cc2N2CCCC2)n(C)c(=O)c(=O)n3C)c1	i	-4%	21µM*	-1%	6%	23µM*
COCC(=O)Nc1cc(C(=O)N[C@H]2CCCCNC2=O)c2c(c1)nc(-c1ccncc1)n2C	i	.	13%[9.04 µM]	.	.	-14%
COc1cc(C(=O)NCc2nnc(SCC(=O)Nc3cccc(C(F)(F)F)c3)o2)cc(OC)c1OC	i	1%	0%	1%	2%	7%
NS(=O)(=O)c1ccc(N2N=C(c3ccccc3)CC2c2ccccc2)cc1 (stereo not drawn)	i	-25%	?	-104%	?	?
NS(=O)(=O)c1ccc(CCNC(=O)CN2CCN(Cc3cccc(C(F)(F)F)c3)CC2)cc1	i	-29%	23µM*	-7%	?	23µM*
COc1ccc(-c2ccc(C(=O)NCCc3ccccc3)c3occc23)c(C)c1	?	-14%	21µM*	-20%	-27%	21µM*
COc1ccc(NC(=O)c2sc3nc4c(c(-c5ccc(OC)cc5)c3c2N)C(=O)CC(C)(C)C4)cc1	?	1%	23µM*	-6%	0%	13µM*
O=C(OCc1cc(=O)n2ccsc2n1)c1ccccc1NCCO	i	91%	2%	-9%	6%	-30%
Cc1nc2c(-c3ccccc3)c(C)[nH]n2c(=O)c1Cc1ccccc1	i	-17%	?	-36%	?	?
COc1ccc(S(=O)(=O)NC2CC(=O)N(c3ccc(C)c(C)c3)C2)cc1 (stereo not drawn)	i	-13%	?	8%	3%	16µM*
O=C(Cc1c(Cl)cccc1Cl)Nc1cccnc1	?	-6%	?	-17%	-7%	-18%
CC(C)(C)n1ncc2c(=O)n(Cc3ccc(Cl)cc3C(F)(F)F)cnc21	.	.	.	-20%	-2%	.
SMILES	ATXN viability	ATXN2 expr inh	TDP1 cell CPT	HepG2 tox	TGFb inhibitor	TDP1 cell noCPT
COc1ccc(/C=N/Nc2nccnc2Cl)cc1	i	-34%	9.2µM*	7.9µM*	0%	21µM*
COc1ccc(Cn2ccnc2SCC(=O)Nc2nc3ccccc3s2)cc1	i	-2%	?	-18%	-13%	?
COc1ccc(CCNC(=O)C2CCCN(Cc3nc(-c4ccccc4C)oc3C)C2)cc1OC (stereo not drawn)	i	-17%	23µM*	-29%	-23%	23µM*
CCN(CC)CCNC(=O)CNC(=O)c1nn(-c2ccc(OC)cc2OC)c(=O)c2ccccc12	i	.	-1%	3%	-14%	-3%
COc1ccc(C(CNC(=O)CSc2ccc(Br)cc2C)N2CCOCC2)cc1 (stereo not drawn)	i	-9%	?	22%	7%	?
c1ccc(Nc2nc(N3CCOCC3)nc(N3CCOCC3)n2)cc1	i	-10%	16µM*	-25%	62%	16µM*
O=C(CC(SCCO)c1ccc([N+](=O)[O-])cc1)c1ccco1 (stereo not drawn)	i	.	-93%	-55%	?	15µM*
O=C(NCc1ccccc1)C(c1ccc(-c2ccccc2)cc1)N1CCN(CCN2CCOCC2)CC1 (stereo not drawn)	.	.	16µM*	.	.	21µM*
COc1ccc(S(=O)(=O)c2snnc2C)cc1	i	.	10%	-5%	3%	14%
COc1ccc(NC(=O)CN(C)C(=O)c2ccc(N3CCCCCC3)c([N+](=O)[O-])c2)cc1	?	8%	?	-3%	23%	?
COc1ccc(C(c2nnnn2C(C)(C)C)N2CCN(c3nc4ccccc4s3)CC2)cc1 (stereo not drawn)	i	-9%	7%	-2%	-1%	4%
Cc1ccc(C2(c3noc(CN4CCC(c5ccncc5)CC4)n3)CCCC2)cc1	i	-36%	13µM*	-16%	?	18µM*
CCOC(=O)/C=C(\C)Sc1cc(=O)oc2ccccc12	i	3%	23µM*	-31%	-5%	21µM*
